Sampled rows, rich in hits. Any-hit rate of the full collection: about 7.3%.
Tau fibril ThT: tau fibrillization inhibition (ThT binding) | P10636 | recombinant tau K18 P301L, heparin-induced fibrillization, ThT fluorescence | Potency, µM (top dose mostly 57.4 µM), inactives show top-dose activity, negative = inhibition, hits mostly inhibitors | 270,000 tested, 2.1% active; further: nearly all actives have a fitted effect of over 55% in size
Target sequence (P10636 561-689 P618L limits assumed): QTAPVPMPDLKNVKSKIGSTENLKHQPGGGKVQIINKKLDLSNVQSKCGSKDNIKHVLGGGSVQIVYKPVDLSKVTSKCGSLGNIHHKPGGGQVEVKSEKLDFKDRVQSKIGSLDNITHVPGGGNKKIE
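Fibril formation assay: tau K18 P301L at 15 uM with trace Alexa 594 label, heparin inducer 20 uM, pH 7 sodium acetate buffer, 37 C for 6 hr; endpoint ThT signal.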
Tau FP inhib: tau fibrillization inhibition (FP). Potency, µM (doses to about 57.7 µM), inactives show at the highest dose activity, negative = inhibition, actives largely listed as inhibitors. P10636. 280,000 tested, 0.39% active. AID 1468. K18 P301L tau heparin fibrillization, Alexa594 FP, 6 h; further: nearly all actives have a fitted effect of over 55% in size
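Quantitative HTS format: compounds meet 15 uM recombinant K18 P301L tau and Alexa 594-tau tracer in 100 mM sodium acetate pH 7; 20 uM heparin triggers fibrillization at 37 C over 6 hr; FP gives the signal.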
Gal4-VP16 FLuc: inhibits Gal4-VP16 luciferase reporter, ROR gamma counter-screen. 310,000 tested, 3.5% active. Drosophila S2 Gal4-VP16 UAS-luciferase, luminescence, 20 h. AID 2546. Potency, µM (top dose mostly 53.6 µM), for the others: top-dose activity, negative = inhibition, usual class: inhibitors;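 further: Gal4-VP16 expression switched on by copper sulfate through the metallothionein promoter; nearly all actives have a fitted effect of over 50% in size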
RORg inh: blocks mouse ROR gamma transcriptional activity; P51450; Drosophila S2 Gal4-RORgamma UAS-luciferase reporter, 20 h; Potency, µM (titrated, usually from 53.6 µM), inactives show at the highest dose activity change, negative = inhibition, usual class: inhibitors; 310,000 tested, 5.4% active; further: nearly all actives have a fitted effect of over 60% in size
Target sequence (P51450 whole entry, looked up, the tested form may be a part): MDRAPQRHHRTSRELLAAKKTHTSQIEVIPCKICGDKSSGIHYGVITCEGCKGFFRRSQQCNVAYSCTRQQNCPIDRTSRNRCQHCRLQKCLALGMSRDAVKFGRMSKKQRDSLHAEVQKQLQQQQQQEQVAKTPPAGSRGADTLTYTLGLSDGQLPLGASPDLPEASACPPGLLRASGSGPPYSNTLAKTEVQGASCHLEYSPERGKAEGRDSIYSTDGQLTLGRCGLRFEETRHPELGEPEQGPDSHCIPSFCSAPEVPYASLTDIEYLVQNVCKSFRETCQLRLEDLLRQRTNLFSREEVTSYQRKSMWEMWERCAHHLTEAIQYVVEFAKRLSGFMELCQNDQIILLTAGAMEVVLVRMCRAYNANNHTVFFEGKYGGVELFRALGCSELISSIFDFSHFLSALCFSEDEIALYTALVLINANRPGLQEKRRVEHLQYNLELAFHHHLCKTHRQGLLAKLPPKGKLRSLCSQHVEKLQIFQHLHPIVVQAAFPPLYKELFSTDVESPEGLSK
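Drosophila S2 cells stably expressing Gal4-DBD/mouse RORγ fusion under metallothionein promoter plus UAS-luciferase; compound 1 h, then 700 uM CuSO4 induction for 20 h at ambient temperature; inhibition read as reduced luminescence.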
Tau fluor cs: counter-screen for tau fibril formation inhibitors; 280,000 tested, 0.93% active; tau K18 P301L (four-repeat tau fragment) Alexa594 fluorescence, heparin fibrillization; Potency, µM (titrated, usually from 57.7 µM), for inactives: at the highest dose activity change, negative = decrease; further: nearly all actives have a fitted effect of over 55% in size
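Human K18 P301L tau (15 uM unlabeled plus 0.24 uM Alexa 594-labeled, final) in 100 mM sodium acetate pH 7 was mixed with compound and 20 uM heparin and incubated 6 hr at 37 C.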
The depositor's hits bear a star; [ ] = remark or other dose. The call rests on the fitted dose curve; in most records, active means well fitted curve in the direction sought with a large enough effect; inconclusive means small, poorly fitted or top-dose-only effect, or another doubt; inactive means no such curve, though single readings can be large; an effect the other way counts as inactive or inconclusive. On the % scale 0 is the no-effect control and ±100 the full control effect; potency means the concentration at half of the fitted maximal effect.

How did O=C(Nc1ccccc1Cl)Nc1ccccc1Cl do in these assays?
Tau FP inhib: -0.1%; Gal4-VP16 FLuc: -8.5%; RORg inh: -29.3%; Tau fluor cs: -12.3%

How did COCc1ccc(CN2CCC(n3nccc3NC(=O)CCOc3ccccc3)CC2)o1 do in these assays?
Gal4-VP16 FLuc: inconclusive; RORg inh: 8.91µM*

Results for CCC(C)(C)c1ccc(OCCCC[n+]2ccccc2)c(C(C)(C)CC)c1 ?
Tau fibril ThT: inconclusive; Tau FP inhib: -6.3%; Gal4-VP16 FLuc: 17.8µM*; RORg inh: inconclusive; Tau fluor cs: -5.7%

How did C/C(=N\NC(=S)NCc1ccccc1)c1ccc(Cl)s1 do in these assays?
Tau fibril ThT: 3.1%; Tau FP inhib: -9.2%; Gal4-VP16 FLuc: 8.91µM*; RORg inh: 1.41µM*; Tau fluor cs: inconclusive

Results for Oc1c(C(Nc2nccs2)c2ccc(C(F)(F)F)cc2)ccc2cccnc12 (configuration not stated) ?
Tau fibril ThT: -7.5%; Tau FP inhib: inconclusive; Gal4-VP16 FLuc: 1µM*; RORg inh: 0.562µM*; Tau fluor cs: inconclusive

How did Cc1ccc(-n2ncc3c2CC(C)(C)CC3NC(=O)CCc2ccncc2)cc1 (configuration not stated) do in these assays?
Gal4-VP16 FLuc: 2.2%; RORg inh: 22.5%

Results for CC(OC(=O)CCc1c[nH]c2ccccc12)C(=O)c1ccccc1 (configuration not stated) ?
Tau fibril ThT: inconclusive; Tau FP inhib: 4.6%; Gal4-VP16 FLuc: 7.3%; RORg inh: 24.5%; Tau fluor cs: 11.2µM*[quencher]

Results for CCC(=O)c1ccc(OCc2ccc(C(=O)c3ccccc3)cc2)cc1 ?
Tau fibril ThT: inconclusive; Tau FP inhib: -2.1%; Gal4-VP16 FLuc: 7.08µM*; RORg inh: inconclusive; Tau fluor cs: -14.2%

Results for Cc1nc2cc(C)c(C)cc2s1 ?
Tau fibril ThT: 9.1%; Tau FP inhib: -1.2%; Gal4-VP16 FLuc: -0.1%; RORg inh: -26.0%; Tau fluor cs: 6.2%

What do the screens show for `COc1ccc2oc(-c3cccc(NC(=O)c4cc([N+](=O)[O-])ccc4N4CCOCC4)c3)nc2c1`?
Tau fibril ThT: inconclusive; Tau FP inhib: -15.4%; Tau fluor cs: inconclusive

Results for N#CC(c1ccc(Cl)cc1)c1c(Cl)cc(-n2ncc(=O)[nH]c2=O)cc1Cl (configuration not stated) ?
Gal4-VP16 FLuc: -1.8%; RORg inh: 13.5%

Results for O=C(Nc1ccc(S(=O)(=O)Nc2ccc(F)cc2)cc1)c1ccc(CN2CCOCC2)cc1 ?
Tau fibril ThT: -2.0%; Tau FP inhib: 5.4%; Gal4-VP16 FLuc: inconclusive; RORg inh: inconclusive; Tau fluor cs: -2.8%

What do the screens show for `Cc1ccc(-c2cn3c(=O)cc(C)[nH]c3n2)cc1`?
Tau fibril ThT: -7.0%; Tau FP inhib: 2.9%; Gal4-VP16 FLuc: 7.94µM*; RORg inh: 7.94µM*; Tau fluor cs: 2.1%

What do the screens show for `O=[N+]([O-])c1ccc(Cl)c(/C=N/n2c(COc3ccccc3)n[nH]c2=S)c1`?
Tau fibril ThT: inconclusive; Tau FP inhib: -8.6%; Gal4-VP16 FLuc: -1.7%; RORg inh: inconclusive; Tau fluor cs: -17.5%

How did COc1ccc(/C=N/Nc2nnc(C)n2N)cc1OC do in these assays?
Tau fibril ThT: 28.2µM*; Tau FP inhib: inconclusive; Gal4-VP16 FLuc: inconclusive; RORg inh: 11.2µM*; Tau fluor cs: -19.2%

What do the screens show for `Cc1cc(-c2n[nH]c(=S)n2Cc2ccco2)nn1C`?
Tau fibril ThT: -7.7%; Tau FP inhib: -9.8%; Gal4-VP16 FLuc: -26.3%; RORg inh: inconclusive; Tau fluor cs: -6.3%

How did Oc1ccc(N=Nc2ccc3c(c2)OCO3)c2ccccc12 do in these assays?
Tau fibril ThT: 0.891µM*; Tau FP inhib: inconclusive; Gal4-VP16 FLuc: 0.631µM*; RORg inh: 0.126µM*; Tau fluor cs: -20.3%

How did CCOc1ccc(Br)cc1/C(C)=N\NC1=NCCN1 do in these assays?
Tau fibril ThT: -8.4%; Tau FP inhib: 1.4%; Gal4-VP16 FLuc: 7.94µM*; RORg inh: -33.0%; Tau fluor cs: -8.7%

How did Cc1ccc(N2CC(C(=O)Nc3cccnc3)CC2=O)cc1Cl (configuration not stated) do in these assays?
Gal4-VP16 FLuc: -8.0%; RORg inh: 26.7%

How did CN(C)c1ccc(C(=S)N2CCCCC2)cc1 do in these assays?
Tau fibril ThT: -10.9%; Tau FP inhib: -5.0%; Gal4-VP16 FLuc: 0.5%; RORg inh: 11.2µM*; Tau fluor cs: -17.1%

What do the screens show for `CCc1sc(C(=O)Nc2nccs2)cc1C`?
Gal4-VP16 FLuc: inconclusive; RORg inh: 7.94µM*

What do the screens show for `CC(C)(C)c1ccc(CNc2cc(N3CCOCC3)ccc2[N+](=O)[O-])cc1`?
Tau fibril ThT: 7.08µM*; Tau FP inhib: 28.2µM*; Gal4-VP16 FLuc: -13.6%; RORg inh: 30.3%; Tau fluor cs: 3.98µM*[quencher]

What do the screens show for `Cc1ccc(NC(=O)C2CCN(S(=O)(=O)c3ccc4c(c3)C(C)(C)C(=O)N4C)CC2)c(C)c1`?
Gal4-VP16 FLuc: 5.1%; RORg inh: 11.9%

Results for COc1ccc(-n2cnc3ccccc3c2=O)c([N+](=O)[O-])c1 ?
Gal4-VP16 FLuc: -5.2%; RORg inh: 29.5%

Results for COC(=O)CCC(=O)OC1(C)C(=O)C2=CN(C3CCCC3)C(c3ccc(OC)cc3)=CC2=C(Br)C1=O (configuration not stated) ?
Tau fibril ThT: 15.8µM*; Tau FP inhib: inconclusive; Gal4-VP16 FLuc: -3.2%; RORg inh: -0.4%; Tau fluor cs: -13.9%[11.6 µM]

How did N#Cc1cc(N)ccc1-n1cccc1 do in these assays?
Tau fibril ThT: -7.1%; Tau FP inhib: 10.3%; Gal4-VP16 FLuc: 4.6%; RORg inh: 1.8%; Tau fluor cs: -5.8%

Results for Cc1cc(C)c2nc(SC(C)C(=O)NCC(=O)Nc3ccc(F)c(F)c3F)cc(C)c2c1 (configuration not stated) ?
Tau fibril ThT: -0.9%; Tau FP inhib: 5.8%; Gal4-VP16 FLuc: -9.4%; RORg inh: -3.9%; Tau fluor cs: 0.8%

Results for O=C(O)/C=C/C(=O)Nc1ccccc1SC(F)(F)F ?
Tau fibril ThT: -9.9%; Tau FP inhib: 12.0%; Gal4-VP16 FLuc: 10µM*; RORg inh: -137.5%; Tau fluor cs: 3.5%

Results for COc1ccc(NC(=O)CCc2c(C)nc3c(c2C)c(=O)n(C)c(=O)n3C)c(OC)c1 ?
Tau fibril ThT: -16.9%; Tau FP inhib: -4.3%; Tau fluor cs: -12.7%

Results for Cc1ccc(/C=C2\SC(=S)N(CCCC(=O)N3CCOCC3)C2=O)cc1 ?
Gal4-VP16 FLuc: inconclusive; RORg inh: 3.16µM*

Results for Cc1ccc(C)c(N2CCN(C(=O)CCCCCn3c(=O)[nH]c4ccccc4c3=O)CC2)c1 ?
Tau fibril ThT: inconclusive; Tau FP inhib: 5.9%; Tau fluor cs: -24.8%

How did C(=N\Nc1nc2ccccc2[nH]1)/c1ccc2c(c1)OCO2 do in these assays?
Tau fibril ThT: 7.94µM*; Tau FP inhib: 13.2%; Gal4-VP16 FLuc: inconclusive; RORg inh: 12.6µM*; Tau fluor cs: inconclusive

Screening data (PubChem)
